HT1080 IDH1KD tx: HT-1080 IDH1 knockdown cell toxicity (counter line); 360,000 tested, 2% active; Potency, µM (highest dose often 46.1 µM), inactives show at the top dose activity, negative = toxicity, actives largely listed as cytotoxic; HT-1080 IDH1 knockdown viability, ATP luminescence, 48 h;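 also: potency is read from the fitted curve at half-maximal effect; 0% = DMSO wells and -100% = cell-free medium wells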
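Cytotoxicity counter-line: IDH1KD HT-1080, 48 h, CellTiter-Glo. Curves classed by r2, magnitude and activity.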
TDP1 cell noCPT: qHTS for Inhibitors of human tyrosyl-DNA phosphodiesterase 1 (TDP1): qHTS in cells in absence of CPT; DT40 Tdp1-/- hTDP1 cells, no CPT, ATP luminescence, 48 h; Potency, µM (titrated, usually from 46.2 µM), without a hit: at the top dose activity change, negative = growth inhibition, most hits filed as inhibitors; 420,000 tested, 15% active; AID 686978, 2013; also: potency is read from the fitted curve at half-maximal effect; nearly all actives have a fitted effect of over 55% in size
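Readout: luminescence from CellTiter-Glo after 30 min in the dark at RT. Cells: DT40 Tdp1-/- with stable hTDP1, 400/well. Exposure: compounds alone, ≥48 hr, 37 °C.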
HT1080NT lethal: kills 2HG-producing HT-1080-NT fibrosarcoma cells; HT-1080-NT fibrosarcoma viability, CellTiter-Glo ATP luminescence, 48 h; Potency, µM (top dose mostly 46.1 µM), for inactives: at the top dose activity, negative = less viability, hits mostly cytotoxic; 360,000 tested, 1.6% active; AID 686970;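 also: NT is the 2HG producing partner of a matched IDH1 knockdown line; potency is read from the fitted curve at half-maximal effect; 0% = DMSO-treated cells and -100% = media-only wells without cells; nearly all actives have a fitted effect of over 55% in size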
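HT-1080-NT fibrosarcoma cells (2HG-overproducing), 750 cells/well in RPMI with 5% FBS, dosed after 2 h and incubated 48 h at 37C. CellTiter-Glo luminescence normalized to DMSO and no-cell wells; concentration-response curves fitted and classed.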
ELG1 DNA repair: ELG1-dependent DNA repair inhibition; Potency, µM (top dose mostly 46.1 µM), for the others: top-dose activity change, negative = inhibition, usual class: inhibitors; 330,000 tested, 2.3% active; AID 504467; HEK293T ELG1-luciferase reporter, luminescence, 16 h; DNA damage induced by 5-fluorouridine; also: potency is read from the fitted curve at half-maximal effect; nearly all actives have a fitted effect of over 55% in size
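Cells (2,000 per well) received 5-fluorouridine plus test compound or DMSO and were incubated 16 hr at 37 °C, 5% CO2. Luciferase activity was read by luminescence 30 min after ONE-Glo addition; signal suppression marked inhibition of damage-induced ELG1 function.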
DT40 TDP1 CPT: DT40-hTDP1 cell growth loss with CPT; Potency, µM (series often up to 46.2 µM), for inactives: at the highest dose activity change, negative = growth inhibition, actives largely listed as inhibitors; 420,000 tested, 12% active; AID 686979; chicken DT40 Tdp1-/-;hTDP1 cells + 20 nM CPT, ATP luminescence, 48 h; also: potency is read from the fitted curve at half-maximal effect; nearly all actives have a fitted effect of over 55% in size
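Chicken DT40 Tdp1-/- cells stably complemented with human TDP1 were seeded at 400 cells/well in medium containing 20 nM camptothecin, exposed to pin-transferred compounds, and grown at 37 °C for at least 48 hr. Viability was read as ATP luminescence.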
IL1B secr inh: inflammasome signaling inhibition, IL-1 beta readout; 360,000 tested, 4.7% active; activity change, % at 57.5 µM; THP-1 LPS/ATP IL-1B secretion, AlphaLISA, 16 h; stronger effect = lower value; in the data active = activity change below about -50%; inconclusive = mostly about -30% to -49%
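Secreted IL-1B measured by AlphaLISA bead assay after 16 h compound exposure of THP-1 cells; compounds (final up to 57.5 uM) added 1 h before LPS (250 ng/mL) and ATP (1.25 mM) stimulation; lower signal means less secretion.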
The depositor's hits bear a star. An excerpt weighted towards active compounds, which were near 19% of everything screened. Unless noted, calls follow the shape of the dose curve; as a rule, active = well fitted curve in the direction sought with a large enough effect; inconclusive = small, poorly fitted or top-dose-only effect, or another doubt; inactive = no such curve, though single readings can be large; an effect the other way counts as inactive or inconclusive. Unless noted, % is scaled to controls: 0 for no effect and ±100 for the full control effect.

`O=C(CCc1ccc(O)c(O)c1)N/N=C/c1ccc2c(c1)OCO2` gave HT1080 IDH1KD tx -24.0%, TDP1 cell noCPT inconclusive, HT1080NT lethal -0.9%, ELG1 DNA repair 5.8µM*, DT40 TDP1 CPT inconclusive and IL1B secr inh -7.8.
CCOC(=O)c1sc2nc[nH]c(=O)c2c1C was read as HT1080 IDH1KD tx 7.3%, TDP1 cell noCPT -16.9%, HT1080NT lethal 5.6%, ELG1 DNA repair inconclusive, DT40 TDP1 CPT 2.2% and IL1B secr inh -3.3.
`O=C(CCS(=O)(=O)c1cc2c3c(c1)CCN3C(=O)CC2)NCc1ccc(F)cc1` gave TDP1 cell noCPT -6.0% and DT40 TDP1 CPT 3.5%.
CCOc1ccc(-c2nonc2NC(=O)c2oc3ccc(Cl)cc3c2C)cc1 was read as TDP1 cell noCPT 0.92µM* and DT40 TDP1 CPT 0.92µM*.
COc1ccc(Nc2ncnc3ccccc23)cc1 was read as HT1080 IDH1KD tx 2.3%, TDP1 cell noCPT inconclusive, HT1080NT lethal 5.1%, ELG1 DNA repair -5.0%, DT40 TDP1 CPT inconclusive and IL1B secr inh -23.8.
For Cc1ccc(C(=O)CSc2nc3ccccc3c(=O)[nH]2)cc1C the results were HT1080 IDH1KD tx -27.5%, TDP1 cell noCPT inconclusive, HT1080NT lethal 2.0%, ELG1 DNA repair 18.8%, DT40 TDP1 CPT inconclusive and IL1B secr inh 21.7.
Screening O=C(c1cnccn1)N1CCC2(CCN(Cc3ccccc3)CC2)CC1 returned TDP1 cell noCPT -14.8% and DT40 TDP1 CPT 9.4%.
CCOC(=O)CSc1nc2c(sc3ccccc32)c(=O)n1Cc1ccc(OC)cc1 was read as TDP1 cell noCPT inconclusive and DT40 TDP1 CPT -27.0%.
CCn1ncc(Br)c1C(=O)N(C)C12CC3CC(CC(C3)C1)C2 was read as HT1080 IDH1KD tx -26.0%, TDP1 cell noCPT inconclusive, HT1080NT lethal -4.9%, ELG1 DNA repair inconclusive, DT40 TDP1 CPT inconclusive and IL1B secr inh 7.5.
COc1cc(OC)c(CN2CCC(Cc3ccccc3)CC2)cc1Br was read as HT1080 IDH1KD tx -23.0%, TDP1 cell noCPT inconclusive, HT1080NT lethal -26.2%, ELG1 DNA repair -24.6%, DT40 TDP1 CPT inconclusive and IL1B secr inh -57.5*.
CCn1c(SCc2cccnc2)nc2c1c(=O)n(C)c(=O)n2C was read as HT1080 IDH1KD tx 2.2%, TDP1 cell noCPT -7.4%, HT1080NT lethal 13.3%, ELG1 DNA repair -1.8%, DT40 TDP1 CPT -21.0% and IL1B secr inh 27.3.
CN(C)c1ncc2nc(-c3cccs3)c(=O)n(C3CC3)c2n1 was read as TDP1 cell noCPT -19.5% and DT40 TDP1 CPT 12.2%.
`CC1(c2ccccn2)Nc2ccccc2-c2nc3ccccc3n21` (stereo not drawn) gave HT1080 IDH1KD tx 3.4%, TDP1 cell noCPT 16.4µM*, HT1080NT lethal 0.6%, ELG1 DNA repair inconclusive, DT40 TDP1 CPT 18.4µM* and IL1B secr inh -29.4.
Screening CCOc1cc(CNCCO)cc(Br)c1OCc1cccs1 returned HT1080 IDH1KD tx 11.2µM*, TDP1 cell noCPT 18.4µM*, HT1080NT lethal inconclusive, ELG1 DNA repair -27.3%, DT40 TDP1 CPT 14.6µM* and IL1B secr inh -60.2*.
For Cc1ccc(C(C)NC(=O)COC(=O)C2=COCCO2)cc1C (stereo not drawn) the results were HT1080 IDH1KD tx 10.7%, TDP1 cell noCPT -11.0%, HT1080NT lethal -1.0%, ELG1 DNA repair 9.8%, DT40 TDP1 CPT -3.5% and IL1B secr inh 6.7.
Cc1cccc(-c2nc(C#N)c(N3CCCCCC3)o2)c1 was read as HT1080 IDH1KD tx 0.4%, TDP1 cell noCPT inconclusive, HT1080NT lethal -0.3%, ELG1 DNA repair inconclusive, DT40 TDP1 CPT 29.1µM* and IL1B secr inh -56.8*.
`CC(=O)c1cccc(NS(=O)(=O)c2ccc(N/C=C/C(=O)c3ccc(F)cc3)cc2)c1` gave HT1080 IDH1KD tx inconclusive, TDP1 cell noCPT 18.4µM*, HT1080NT lethal inconclusive, ELG1 DNA repair inconclusive, DT40 TDP1 CPT 11.6µM* and IL1B secr inh -75.7*.
`C[C@H](CO)N1C[C@H](C)[C@H](CN(C)C(=O)c2ccccc2F)Oc2ncc(Br)cc2C1=O` gave HT1080 IDH1KD tx -1.9%, TDP1 cell noCPT -11.2%, HT1080NT lethal -4.1%, DT40 TDP1 CPT -17.3% and IL1B secr inh 18.2.
Screening Cc1occc1C(=O)N/N=C/c1ccc2c(c1)OCO2 returned HT1080 IDH1KD tx 8.2µM*, TDP1 cell noCPT inconclusive, HT1080NT lethal 9.2µM*, ELG1 DNA repair inconclusive, DT40 TDP1 CPT inconclusive and IL1B secr inh -10.2.
For N#CCC(=O)N/N=C\c1cc(Br)ccc1OC/C=C/c1ccccc1 the results were HT1080 IDH1KD tx inconclusive, TDP1 cell noCPT 25.9µM*, HT1080NT lethal -18.8%, ELG1 DNA repair inconclusive, DT40 TDP1 CPT 14.6µM* and IL1B secr inh -20.7.
`COc1ccc(CN(C)C(=O)c2cccc(S(=O)(=O)N3CCN(c4ccccc4)CC3)c2)c(OC)c1OC` gave HT1080 IDH1KD tx -13.5%, TDP1 cell noCPT 13µM*, HT1080NT lethal inconclusive, ELG1 DNA repair inconclusive, DT40 TDP1 CPT 11.6µM* and IL1B secr inh -12.6.
`CCOC(=O)COc1ccc(Br)cc1/C=C\c1[nH]c(=O)[nH]c(=O)c1[N+](=O)[O-]` gave HT1080 IDH1KD tx -10.6%, TDP1 cell noCPT 23.1µM*, HT1080NT lethal -2.7%, ELG1 DNA repair -2.2%, DT40 TDP1 CPT 23.1µM* and IL1B secr inh inactive.
`Cc1nc2ccccc2c(=O)n1Cc1ccco1` gave HT1080 IDH1KD tx -1.1%, TDP1 cell noCPT -18.3%, HT1080NT lethal 5.2%, ELG1 DNA repair -4.7%, DT40 TDP1 CPT -5.1% and IL1B secr inh 15.0.
`COc1ccc(OC)c(NC(=O)c2c(NCc3sccc3C)sc3c2CCCCC3)c1` gave TDP1 cell noCPT 2.59µM* and DT40 TDP1 CPT 7.31µM*.
